Measurements from PubChem BioAssay (EPA / NIEHS).
Results filed as inconclusive are left out. Calls of active or inactive are those of the source. The calls were made as follows, unless noted: active = hit-call score of the fitted dose curve at least 0.9, where 1 is the maximum; inactive = score below 0.9.

Tests used:
[1] = CCTE_Shafer_MEA_dev_burst_duration_mean: CCTE's Neural Network Formation Assay for Mean Burst Duration, Shafer Lab (AID 2284045);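 also: curve fitted for loss meaning shorter burst duration than DMSO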
Procedure, shortened: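 Primary rat cortical neurons on 48-well 16-electrode MEA plates, exposed from day 0 with renewal at DIV 5 and 9; spontaneous activity recorded on days 5, 7, 9, 12. Well-mean burst duration across bursting electrodes, collapsed as trapezoidal AUC; DMSO baseline.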

[2] = CCTE_Shafer_MEA_dev_interburst_interval_mean: CCTE's Neural Network Formation Assay for Mean Interburst Interval, Shafer Lab (AID 2284046);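 also: well-mean interburst interval of bursting electrodes as AUC over four recording days; curve fitted for decrease in interburst interval relative to DMSO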
Procedure, shortened: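 Network formation assay in primary rat cortical cultures, exposed from DIV 0 to 12. Mean interburst interval per well, integrated as AUC over four recordings.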

[3] = CCTE_Shafer_MEA_dev_network_spike_number: CCTE's Neural Network Formation Assay for Number of Network Spikes, Shafer Lab (AID 2284048);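 also: synchronized bursts across electrodes counted on days 5 7 9 12 and integrated as AUC; fit as a loss of signal meaning fewer network spikes than DMSO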
Procedure, shortened: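 Primary rat cortical neurons on PEI/laminin 48-well MEA plates, dosed from plating day 0 for 12 days, renewed at DIV 5 and 9. Network spike counts recorded DIV 5, 7, 9, 12, collapsed as trapezoidal AUC; DMSO baseline.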

[4] = CCTE_Shafer_MEA_dev_network_spike_peak: CCTE's Neural Network Formation Assay for Mean Number of Electrodes in Network Spike, Shafer Lab (AID 2284049);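 also: fitted for loss of signal meaning fewer electrodes in network spikes than DMSO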
Procedure, shortened: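 Network-spike peak electrode count from recordings on days 5, 7, 9 and 12 was combined as trapezoidal area under the curve. Rat cortical cultures were treated continuously from plating, with compound renewed at each feed (DIV 5, 9); fits versus DMSO.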

[5] = CCTE_Shafer_MEA_dev_spike_duration_mean: CCTE's Neural Network Formation Assay for Mean Spike Duration, Shafer Lab (AID 2284051);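 also: mean network spike duration pooled as area under curve over DIV 5 to 12 recordings; potency for a decrease in mean network spike duration versus DMSO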
Procedure, shortened: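 With DMSO as baseline, loss of mean network spike duration was scored from extracellular recordings of rat cortical neurons on MEA plates. Exposure spanned plating to DIV 12; the four recording days were collapsed into one AUC value.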

[6] = CCTE_Shafer_MEA_dev_network_spike_duration_std: CCTE's Neural Network Formation Assay for Standard Deviation of Network Spike Duration, Shafer Lab (AID 2284052);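 also: area under curve of spike duration SD across recording days 5 to 12; hits are decreases in network spike duration SD versus DMSO vehicle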
Procedure, shortened: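 Developing networks of rat cortical neurons were exposed over twelve days in vitro on 48-well MEA plates. Trapezoidal AUC of recordings (DIV 5–12) was analysed for signal loss relative to DMSO vehicle.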

[7] = CCTE_Shafer_MEA_dev_per_network_spike_spike_number_mean: CCTE's Neural Network Formation Assay for Mean Number of Spikes in a Network Spike, Shafer Lab (AID 2284053);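 also: fitted as decrease in spikes per network spike relative to DMSO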
Procedure, shortened: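 First, rat cortical cells (1.5 x 10^5/well) were seeded onto MEA wells; second, dosing began at plating and was refreshed on DIV 5 and 9; finally, network-spike spike counts across DIV 5–12 were summarized as AUC.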

[8] = CCTE_Shafer_MEA_dev_per_network_spike_spike_percent: CCTE's Neural Network Formation Assay for Percent of Spikes in a Network Spike, Shafer Lab (AID 2284054)
Procedure, shortened: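 Rat primary cortical neurons were grown on 48-well MEA plates (16 electrodes/well), exposed from plating day 0 through day 12, with treatment renewed on DIV 5 and 9. Percent of spikes within 0.05 s network-spike peaks was measured, summarised as AUC across days 5, 7, 9, 12.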

[9] = CCTE_Shafer_MEA_dev_LDH: CCTE's Lactate Dehydrogenase Assay for Cytotoxicity in the Neural Network Formation Assay, Shafer Lab (AID 2284068; active = hit-call score of the fitted dose curve at least 0.9, where 1 is the maximum;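 also: exposure for twelve days from plating with re-dosing on DIV 5 and 9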)
Procedure, shortened: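 Developing rat cortical networks on MEA plates are exposed to compound for 12 days from plating. LDH activity is measured spectrophotometrically, with DMSO as baseline.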

[10] = CCTE_Shafer_MEA_acute_AB: CCTE's Alamar Blue Assay for Cytotoxicity in the Neural Acute Assay, Shafer Lab (AID 2284069; active = hit-call score of the fitted dose curve at least 0.9, where 1 is the maximum;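 also: active compounds lower the viability signal compared with DMSO wells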)
Procedure, shortened: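 Cytotoxicity endpoint for acute MEA exposures of primary rat cortical neurons on day 13 or 15. Resazurin reduction is read fluorescently at 544/590 nm, with DMSO as the negative-control baseline.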

[11] = UKN5_HCS_SBAD2_neurite_outgrowth: University of Konstanz (UKN) Leist Lab Neurite Outgrowth Assay in human iPSC-derived immature Dorsal Root Ganglia Neurons (UKN5) (AID 2284070); settings: actives raise or lower the signal
Procedure, shortened: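 Human iPSC-derived immature DRG neurons (SBAD2) on Matrigel with CHIR99021 (1.5 uM), SU5402 (5 uM), DAPT (5 uM); compounds added 1 h post-seeding for 24 h. Calcein-AM neurite area imaged; bidirectional fit vs DMSO.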

[12] = CCTE_Shafer_MEA_dev_AB: CCTE's Alamar Blue Assay for Cytotoxicity in the Neural Network Formation Assay, Shafer Lab (AID 2284083; active = hit-call score of the fitted dose curve at least 0.9, where 1 is the maximum;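 also: resazurin reduction fluorescence as viability of cultured neurons; twelve days of exposure from plating with re-dosing on DIV 5 and 9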)
Procedure, shortened: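 Cytotoxicity companion to the developmental MEA: primary rat cortical neurons, 12-day exposure starting day 0, compound refreshed DIV 5 and 9; resazurin fluorescence, fitted against DMSO vehicle.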

[13] = CCTE_Shafer_MEA_acute_LDH: CCTE's Lactate Dehydrogenase Assay for Cytotoxicity in the Neural Acute Assay, Shafer Lab (AID 2284086; active = hit-call score of the fitted dose curve at least 0.9, where 1 is the maximum;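 also: active means LDH release rises above DMSO vehicle level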)
Procedure, shortened: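 Primary rat cortical neurons on 48-well MEA plates, treated on day 13 or 15 post-plating. After the 40-min recording with compound, medium LDH release was read by absorbance at 490 nm. Gain of signal was fitted against DMSO negative control.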

[14] = CCTE_Shafer_MEA_dev_mutual_information_norm: CCTE's Neural Network Formation Assay for Mutual Information Normalization, Shafer Lab (AID 2284091);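 also: mutual information between electrodes summarised as area under curve across four recording days; potency is for a decrease in mutual information relative to DMSO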
Procedure, shortened: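 Primary rat cortical neurons on PEI-coated 48-well MEA plates, 1.5 x 10^5 cells/well, exposed from day 0 through day 12 with re-dosing at DIV 5 and 9. Mutual information between electrodes recorded days 5, 7, 9, 12; trapezoidal AUC, loss-of-signal fit versus DMSO.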

[15] = CCTE_Shafer_MEA_dev_correlation_coefficient_mean: CCTE's Neural Network Formation Assay for Mean Correlation Coefficient, Shafer Lab (AID 2284093);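 also: well mean pairwise spike train correlation integrated as AUC over recording days 5 to 12; potency fitted for loss of correlation relative to DMSO vehicle wells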
Procedure, shortened: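 Extracellular firing from rat cortical networks on 48-well MEAs, DMSO-referenced, negative fitting direction. Compound present from plating to DIV12; mean pairwise correlation per well integrated over DIV5–12 recordings by trapezoidal AUC.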

[16] = UKN4_HCS_LUHMES_neurite_outgrowth: University of Konstanz (UKN) Leist Lab Neurite Outgrowth Assay in human LUHMES cells (UKN4) (AID 2284206); settings: actives raise or lower the signal
Procedure, shortened: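 LUHMES neuronal precursors differentiated 2 days, replated without cAMP/GDNF, then exposed to chemicals for 24 h. Neurite area imaged by high-content microscopy after calcein-AM staining; Hoechst H-33342 marks viability. Bidirectional fit versus DMSO.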

[17] = IUF_NPC1b_proliferation_BrdU_72hr: Leibniz Research Institute for Environmental Medicine (IUF) 72-hour Neural Progenitor Cell Bromodeoxyuridine (BrdU) Proliferation Assay (NPC1b) (AID 2284207)
Procedure, shortened: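 BrdU luminescence ELISA quantified DNA synthesis over the last 16 h of a 72 h exposure, fitted against DMSO. Primary hNPC spheres from gestational week 16-19 cortex grown with EGF/FGF at 37C, pH 7.2-7.6.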

[18] = CCTE_Mundy_HCI_Cortical_Synap_Neur_Matur_NeuriteSpotCountPerNeuriteLength: CCTE's Synaptogenesis and Neurite Maturation Assay in rat cortical cells for Neurite Spot Count per Neurite Length, Mundy Lab (AID 2284210)
Procedure, shortened: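 Rat primary cortical cultures, AraC added at DIV 5 to suppress glia; chemical exposure from DIV 7 to DIV 12. Fixed cells stained for MAP2 and synaptophysin plus Hoechst; synaptophysin puncta per neurite length quantified by high-content imaging, relative to DMSO.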

[19] = CCTE_Mundy_HCI_Cortical_Synap_Neur_Matur_BPCount: CCTE's Synaptogenesis and Neurite Maturation Assay in rat cortical cells for Branch Point Count, Mundy Lab (AID 2284211)
Procedure, shortened: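 Branch point number is quantified by automated imaging of fluorescently labelled neurites and synapses in rat primary cortical neurons exposed from DIV 7 to DIV 12. Activity is analysed relative to DMSO negative control.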

[20] = CCTE_Mundy_HCI_Cortical_NOG_NeuriteCount: CCTE's Neurite Outgrowth Assay in rat cortical cells for Neurite Count, Mundy Lab (AID 2284212);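 also: cells fixed about two days after chemical exposure began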
Procedure, shortened: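 Neurite number per cell from high-content imaging of betaIII-tubulin immunostaining, with Hoechst nuclear counterstain.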

[21] = CCTE_Mundy_HCI_Cortical_NOG_NeuriteLength: CCTE's Neurite Outgrowth Assay in rat cortical cells for Neurite Length, Mundy Lab (AID 2284213);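 also: neurites imaged about 48 to 50 h after chemical exposure began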
Procedure, shortened: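 Neurite length was read by high-content imaging of βIII-tubulin-labelled neurites in rat primary cortical cultures. Activity was fitted relative to DMSO.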

[22] = CCTE_Mundy_HCI_Cortical_Synap_Neur_Matur_NeuriteLength: CCTE's Synaptogenesis and Neurite Maturation Assay in rat cortical cells for Neurite Length, Mundy Lab (AID 2284214)
Procedure, shortened: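 Rat primary cortical cells were plated, treated with AraC at DIV 5 to arrest glial growth, then chemical-dosed with media change at DIV 7 through DIV 12. Fixed cells stained for MAP2, synaptophysin and Hoechst; neurite length quantified by high-content imaging.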

[Cd+2].[Cl-].[Cl-]
AC50 [1]: 387 nM (active) | AC50 [2]: 460 nM (active) | AC50 [3]: 299 nM (active) | AC50 [4]: 208 nM (active) | AC50 [5]: 119 nM (active) | AC50 [6]: 23.9 nM (active) | AC50 [7]: 260 nM (active) | AC50 [8]: 585 nM (active) | AC50 [9]: 1510 nM (active) | outcome [10]: inactive | AC50 [11]: 50000 nM (active) | AC50 [12]: 1210 nM (active) | outcome [13]: inactive | AC50 [14]: 178 nM (active) | AC50 [15]: 609 nM (active) | AC50 [16]: 6250 nM (active) | AC50 [17]: 6450 nM (active) | outcome [18]: inactive | AC50 [19]: 1380 nM (active) | AC50 [20]: 13100 nM (active) | AC50 [21]: 12400 nM (active) | AC50 [22]: 1460 nM (active)
